Screening data as filed in PubChem.
The list is not random: actives were taken first. Their share in the collection is about 1.2%.
Rv3671c protease – Rv3671c (M. tuberculosis) protease inhibition | inhibition, % at 5.96 µM | 320,000 compounds, 0.048% hits | AID 2606; in the data active = inhibition above about 38%;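 note: extracellular domain of Rv3671c used as enzyme; 0% = enzyme with DMSO and 100% = no enzyme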
UGM FP inh – Mtb UDP-galactopyranose mutase inhibition. P9WIQ1. purified UGM, fluorescence polarization probe displacement. inhibition, % at 10 µM. 320,000 compounds, 0.06% hits; in the data active = inhibition above about 10%, passing the limit was not always enough
Target sequence (P9WIQ1 whole entry, looked up): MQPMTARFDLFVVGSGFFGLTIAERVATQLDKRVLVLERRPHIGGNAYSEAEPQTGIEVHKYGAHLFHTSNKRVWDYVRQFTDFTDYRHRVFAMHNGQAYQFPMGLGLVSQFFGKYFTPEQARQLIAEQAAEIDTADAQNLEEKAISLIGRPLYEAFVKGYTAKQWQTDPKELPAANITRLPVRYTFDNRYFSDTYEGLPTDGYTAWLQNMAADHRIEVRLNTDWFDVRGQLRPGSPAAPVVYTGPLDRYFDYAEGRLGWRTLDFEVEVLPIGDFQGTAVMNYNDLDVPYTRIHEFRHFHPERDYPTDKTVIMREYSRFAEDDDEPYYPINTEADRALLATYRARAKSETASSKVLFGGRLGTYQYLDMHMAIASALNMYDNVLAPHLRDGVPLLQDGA
Mtb bLac sens – beta-lactam sensitization of Mtb H37Rv; inhibition, % at 25 µM; 330,000 compounds, 0.27% hits; AID 434955; M. tuberculosis H37Rv growth with meropenem, percent inhibition;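 note: growth measured after seven days incubation then overnight dye step; 0% = bacteria only wells and 100% = bacteria with antibiotic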
RecA intein inh – inhibitors of M. tuberculosis RecA intein splicing; P9WHJ3; cell-free RecA intein splicing, fluorescence; inhibition, % (concentration not given with the values); 290,000 compounds, 0.75% hits; in the data active = inhibition above about 30%;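 note: 0% = vehicle wells and 100% = reference inhibitor control wells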
CCHF vOTU inh – blocks the CCHF virus ovarian tumor domain protease; CCHFV vOTU protease, Pep-AMC fluorescence; inhibition, % at 11.5 µM; 370,000 compounds, 0.55% hits; AID 651958; in the data active = inhibition above about 30%; note: 0% = vehicle wells with enzyme and 100% = no enzyme wells
GFP chromophore – counter-screen GFP chromophore formation inhibition; shares compounds with RecA intein inh; cell-free GFP chromophore formation, fluorescence; EC50, µM; 2,100 compounds, 83% hits; AID 434968
Starred values were filed as active, the others as inactive. Unless noted, the rule behind the calls is not given here.

Results for Cc1cc(C)c(NC(=O)COC(=O)c2cccc3c2C(=O)c2ccccc2C3=O)c(C)c1 ?
Rv3671c protease: 4; UGM FP inh: 2; Mtb bLac sens: 0; RecA intein inh: 3; CCHF vOTU inh: 4

What do the screens show for `CC1=NN(c2ccccc2)C(=O)/C1=C\c1ccc(Br)s1`?
Rv3671c protease: -31; UGM FP inh: 0; Mtb bLac sens: 6; RecA intein inh: 14; CCHF vOTU inh: 18

How did COC(=O)[C@]12C[C@H](CC(=O)NCCCN3CCCC3=O)C(=O)N(Cc3ccc(Cl)cc3Cl)C1=C[C@H](COCc1ccccc1)O[C@@H]2C do in these assays?
CCHF vOTU inh: 1

What do the screens show for `C=CCOC(=O)C1=C(C)N=c2sc(=C3C(=O)N(CC(=O)O)c4ccccc43)c(=O)n2C1c1ccc(OC)cc1` (stereo unspecified)?
CCHF vOTU inh: -1

What do the screens show for `CCC(=O)Nc1c(C)nn(C(=O)CC)c1C`?
Rv3671c protease: -6; UGM FP inh: -1; Mtb bLac sens: -1; RecA intein inh: 57*; CCHF vOTU inh: 0; GFP chromophore: >38

How did CCOC(=O)C1CCN(C2=C(NS(=O)(=O)c3ccc(Cl)cc3)C(=O)c3ccccc3C2=O)CC1 do in these assays?
Rv3671c protease: 9; UGM FP inh: 0; Mtb bLac sens: 3; RecA intein inh: 14; CCHF vOTU inh: 4

What do the screens show for `CCOC(=O)Cn1cc(CN2CCS(=O)(=O)N(Cc3ccc(Cl)cc3)C(C(=O)OC)C2)nn1` (stereo unspecified)?
CCHF vOTU inh: -6

How did CCOC(=O)C1=C(c2ccccc2)NC(N)=NC1c1ccc(OCc2ccc(C(=O)OC)cc2)cc1 (stereo unspecified) do in these assays?
Rv3671c protease: -1; UGM FP inh: -1; Mtb bLac sens: 97; RecA intein inh: 46*; CCHF vOTU inh: 21; GFP chromophore: 26*

How did CCCN(C(=O)Cc1nc(N)n[nH]1)C1(C(=O)Nc2ccccc2C)CCCCC1 do in these assays?
Rv3671c protease: 2; UGM FP inh: 1; Mtb bLac sens: -16; RecA intein inh: -3; CCHF vOTU inh: -4

How did FC(F)(F)c1cccc(-c2cc3nc(NCCCn4ccnc4)ccn3n2)c1 do in these assays?
CCHF vOTU inh: 0

How did Cc1nn(Cc2ccccc2)c2c1C(c1ccncc1)C(C#N)=C(N)O2 (stereo unspecified) do in these assays?
Rv3671c protease: -6; UGM FP inh: 5; Mtb bLac sens: -1; RecA intein inh: 67*; CCHF vOTU inh: 3; GFP chromophore: 18*

How did O=C(c1cccc(S(=O)(=O)N2CCOCC2)c1)N(Cc1nnc(-c2ccccc2Cl)o1)C1CC1 do in these assays?
Rv3671c protease: -3; UGM FP inh: -1; Mtb bLac sens: -15; RecA intein inh: -1; CCHF vOTU inh: 11

How did Cc1cc[n+](C2=C([O-])c3ccccc3C(=O)/C2=N\S(=O)(=O)c2cccs2)cc1C do in these assays?
Rv3671c protease: -39; UGM FP inh: 7; Mtb bLac sens: -3; RecA intein inh: 32*; CCHF vOTU inh: 19; GFP chromophore: 6.7*

What do the screens show for `CCOC(=O)C1=C(C)N=c2s/c(=C\c3ccc(O)c([N+](=O)[O-])c3)c(=O)n2C1c1ccccc1OC` (stereo unspecified)?
Rv3671c protease: 17; UGM FP inh: -2; Mtb bLac sens: 1; RecA intein inh: -2; CCHF vOTU inh: -7

Results for COc1nc(N/N=C/c2ccc(-c3ccccc3[N+](=O)[O-])o2)nc(N2CCOCC2)n1 ?
Rv3671c protease: -40; UGM FP inh: 5; Mtb bLac sens: 8; RecA intein inh: 61*; CCHF vOTU inh: 0; GFP chromophore: 35*

What do the screens show for `O=C(OC12CCCN(C1)/C(=C/c1ccc(Cl)cc1)C2)c1ccc(F)cc1` (stereo unspecified)?
CCHF vOTU inh: 2

What do the screens show for `CC(NC(=O)c1cc2ccc(C(F)(F)F)cc2nc1N)c1cccc2ccccc12` (stereo unspecified)?
CCHF vOTU inh: -2

How did Cc1cccc(Cn2nnc3c2C(=O)c2ccccc2C3=O)c1 do in these assays?
Rv3671c protease: -1; UGM FP inh: 4; Mtb bLac sens: 50; RecA intein inh: 37*; CCHF vOTU inh: 3; GFP chromophore: 9.9*

What do the screens show for `C=CCOC(=O)C1=C(C)OC(N)=C(C#N)C1c1ccco1` (stereo unspecified)?
Rv3671c protease: 0; UGM FP inh: 0; Mtb bLac sens: 0; RecA intein inh: -1; CCHF vOTU inh: -10

How did O=C(CCl)c1ccc2c(c1)CCN2C(=O)C1CC1 do in these assays?
Rv3671c protease: 2; UGM FP inh: -1; Mtb bLac sens: 100; RecA intein inh: 60*

Results for CCCCNC(=O)C[C@H]1C[C@@]2(C(=O)OC)C(=C[C@H](COCc3ccccc3)O[C@@H]2C)N(Cc2ccco2)C1=O ?
CCHF vOTU inh: 2

How did CCn1c(=O)c(C(=O)CN(C)Cc2ccc(F)cc2)c(N)n(Cc2ccccc2)c1=O do in these assays?
Rv3671c protease: -2; UGM FP inh: -2; Mtb bLac sens: -14; RecA intein inh: -1; CCHF vOTU inh: -7

Results for Cc1ccc(C2C(C#N)=C(N)Oc3n[nH]c(-c4cccs4)c32)s1 (stereo unspecified) ?
Rv3671c protease: -16; UGM FP inh: -1; Mtb bLac sens: -8; RecA intein inh: 67*; CCHF vOTU inh: -3; GFP chromophore: 8.8*

How did CC(C)CNC(=O)OCc1cn(Cc2cc(F)cc(F)c2)nn1 do in these assays?
CCHF vOTU inh: -4

What do the screens show for `Cc1ccc(-n2nc(C)c3c2OC(N)=C(C#N)C3c2ccco2)cc1` (stereo unspecified)?
Rv3671c protease: -9; UGM FP inh: 1; Mtb bLac sens: -15; RecA intein inh: 69*; CCHF vOTU inh: -5; GFP chromophore: 11*

How did CCOC(=O)N1CCN(C(=O)C[C@@H]2C(=O)N3CCCC4=C3[C@@]2(C(=O)OCC)CCC4)CC1 do in these assays?
CCHF vOTU inh: 0

What do the screens show for `CN1CCN(C(c2ccc(Br)cc2)c2cc(Cl)c3cccnc3c2O)CC1` (stereo unspecified)?
Rv3671c protease: 5; UGM FP inh: 1; Mtb bLac sens: 14; RecA intein inh: 74*; CCHF vOTU inh: 23; GFP chromophore: 9.8*

Results for Cc1[nH]n(-c2ccccc2)c(=O)c1C(C[N+](=O)[O-])c1ccc(F)cc1 (stereo unspecified) ?
Rv3671c protease: -90; UGM FP inh: -2; Mtb bLac sens: 98; RecA intein inh: 76*; CCHF vOTU inh: -5; GFP chromophore: 22*

Results for O=S(=O)(Nc1ccc(-n2cnnn2)cc1)c1ccc(F)c(F)c1F ?
Rv3671c protease: -5; UGM FP inh: 1; Mtb bLac sens: -1; RecA intein inh: 30*; CCHF vOTU inh: 11; GFP chromophore: >38

How did O=C(CCl)Oc1ccc2occ(C(=O)c3cccs3)c2c1 do in these assays?
Rv3671c protease: -10; UGM FP inh: 2; Mtb bLac sens: -13; RecA intein inh: 32*; CCHF vOTU inh: 0; GFP chromophore: 25*

How did CCOC(=O)[C@]12CCCCC/C=C\1N(CCc1ccc(Cl)cc1)C(=O)[C@H]2CC(=O)NCc1cccc(C(F)(F)F)c1 do in these assays?
CCHF vOTU inh: 26

Results for O=C(NCc1ccc2c(c1)OCO2)c1cc(COc2c(F)cccc2F)on1 ?
Rv3671c protease: -8; UGM FP inh: 1; Mtb bLac sens: inconclusive; RecA intein inh: 1; CCHF vOTU inh: 10
